Records with an inconclusive call do not appear. Activity calls are given as the source filed them. Unless noted, the call rests on the fitted dose curve; in most records, active means well fitted curve in the direction sought with a large enough effect; inconclusive means small, poorly fitted or top-dose-only effect, or another doubt; inactive means no such curve, though single readings can be large; an effect the other way counts as inactive or inconclusive.
Legend:
[1] = Cell Viability - LYMP2-001 (AID 921); further: potency means the concentration at half of the fitted maximal effect; nearly all actives have a fitted effect of over 70% in size
Outline: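 Steps: seed 2500 lymphoblastoid cells/well; 5 hr, 37 C; add compound; 24 hr, 37 C; CellTiter-Glo reagent, 30 min room temperature; read luminescence. Concentration-response modeled by Hill equation for AC50.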

[2] = Cell Viability - LYMP2-009 (AID 968); further: potency means the concentration at half of the fitted maximal effect; nearly all actives have a fitted effect of over 55% in size
[3] = Cell Viability - LYMP2-011 (AID 969);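 further: potency means the concentration at half of the fitted maximal effect; cells exposed to compound for 24 hours; nearly all actives have a fitted effect of over 60% in size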
Outline: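 Cells seeded at 2500 per well rest 5 hr before compound addition, then incubate 24 hr at 37 C. CellTiter-Glo reagent is added for 30 min at room temperature before luminescence detection.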

[4] = Cell Viability - LYMP2-013 (AID 970); further: potency means the concentration at half of the fitted maximal effect; nearly all actives have a fitted effect of over 55% in size
Outline: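 In complete culture medium, human lymphoblastoid cells were dosed for 24 hr at 37 C, with tetraoctylammonium bromide (6.4pM to 92 uM) as positive control. Viability reflects luciferase-based ATP signal; AC50 derived from concentration-response curves.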

[5] = Cell Viability - LYMP2-015 (AID 971); further: potency means the concentration at half of the fitted maximal effect; nearly all actives have a fitted effect of over 55% in size
Outline: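 AC50 values reflect Hill-model fits of ATP-based luminescence (CellTiter-Glo) from a human lymphoblastoid line, 2500 cells/well, treated 24 hr at 37 C.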

[6] = Cell Viability - LYMP2-017 (AID 972);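 further: potency means the concentration at half of the fitted maximal effect; cells exposed to compound for 24 hours at 37 °C; nearly all actives have a fitted effect of over 55% in size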
Outline: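 In this qHTS format, lymphoblastoid cells in complete medium receive test compound for a day at 37 C before ATP content is quantified by luciferase luminescence. Reported AC50 figures come from standard Hill-equation curve fitting.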

[7] = Cell Viability - LYMP2-019 (AID 973)
Outline: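 AC50 values come from Hill-equation modelling of qHTS concentration-response curves, where viability is measured as luciferase-based ATP luminescence in the lymphoblastoid line after 24 hr compound exposure in complete culture medium.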

[8] = Cell Viability - LYMP2-021 (AID 974)
Outline: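 In qHTS format, compounds are tested against 2500 lymphoblastoid cells per well for 24 h; viable cell number is inferred from ATP-driven luciferase light, and Hill-equation fitting yields AC50 values.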

[9] = Cell Viability - LYMP2-023 (AID 975)
Outline: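 In this qHTS, ATP-based luciferase luminescence (CellTiter-Glo) is quantified in human lymphoblastoid cells after 24 hr compound treatment at 37 C; tetraoctylammonium bromide serves as positive control. Concentration-response curves are Hill-fitted to give AC50.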

[10] = Cell Viability - LYMP2-002 (AID 977);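 further: potency means the concentration at half of the fitted maximal effect; compound exposure lasted 24 h at 37 °C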
Outline: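 Human lymphoblastoid cells, 2500/well, complete medium; 5 h 37 C settle; compound 24 h 37 C; CellTiter-Glo, 30 min RT; luminescence. Decrease in ATP = cytotoxicity; AC50 via Hill equation.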

[11] = Cell Viability - LYMP2-006 (AID 978);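 further: potency means the concentration at half of the fitted maximal effect; cells exposed to compound for 24 hours; nearly all actives have a fitted effect of over 60% in size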
Outline: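 Cells are seeded at 2500 per well and rested 5 hr at 37 C. Compounds are added across a concentration series for 24 hr at 37 C, after which ATP is quantified by luciferase luminescence.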

[12] = Cell Viability - LYMP2-007 (AID 979);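 further: potency means the concentration at half of the fitted maximal effect; cells exposed to compound for 24 h before reading; nearly all actives have a fitted effect of over 60% in size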
Outline: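 Measured via luciferase-based ATP quantitation: lymphoblastoid cells, 24 hr compound exposure at 37 C, AC50 from Hill fits.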

[13] = Cell Viability - LYMP2-008 (AID 980); further: potency means the concentration at half of the fitted maximal effect; nearly all actives have a fitted effect of over 60% in size
Outline: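 Measured: ATP-dependent luminescence, proportional to viable cell number, in human lymphoblastoid cells treated 24 hr with compound in complete culture medium. Values are AC50s from Hill-equation modelling of qHTS titrations.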

[14] = Cell Viability - LYMP2-012 (AID 982)
[15] = Cell Viability - LYMP2-014 (AID 983); further: potency means the concentration at half of the fitted maximal effect; nearly all actives have a fitted effect of over 50% in size
Outline: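 Quantitative HTS in lymphoblastoid cells: 24 hr compound exposure, then CellTiter-Glo ATP luminescence. Positive control was tetraoctylammonium bromide, 6.4pM to 92 uM.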

[16] = Cell Viability - LYMP2-016 (AID 984)
Outline: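 Cells were seeded at 2500 per well and rested 5 hr before a 24 hr compound exposure at 37 C. Viability was then gauged as cellular ATP by luciferase luminescence, with AC50 values fitted to the Hill equation.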

[17] = Cell Viability - LYMP2-018 (AID 985); further: potency means the concentration at half of the fitted maximal effect; nearly all actives have a fitted effect of over 50% in size
Outline: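 In this qHTS viability assay, cells are treated for 24 hr and cellular ATP is quantified by luciferase-based luminescence, with tetraoctylammonium bromide as positive control.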

[18] = Cell Viability - LYMP2-020 (AID 986)
Outline: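 Cells at 2500 per well receive a 24 hr compound exposure at 37 C. Viability is measured as ATP-dependent luciferase luminescence, with AC50 modeled from qHTS concentration-response curves.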

[19] = Cell Viability - LYMP2-022 (AID 987)
Outline: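 In this qHTS cytotoxicity screen, compound titrations were incubated 24 hr at 37 C with human lymphoblastoid cells in complete medium. Luciferase-based ATP luminescence provided the viability signal.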

[20] = Cell Viability - LYMP2-024 (AID 988)
Outline: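 Cells at 2500 per well received compound for 24 hr after a 5 hr settling period. Viability was scored by CellTiter-Glo luminescence, with AC50 from Hill fits.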

[21] = Cell Viability - LYMP2-026 (AID 989); further: potency means the concentration at half of the fitted maximal effect; nearly all actives have a fitted effect of over 50% in size
Outline: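 Acute toxicity screen in complete culture medium, with 24 hr compound exposure at 37 C. Viability read as cellular ATP via luciferase reaction, with tetraoctylammonium bromide (6.4pM to 92 uM) as positive control.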

[22] = biological target: Glucocorticoid receptor (Homo sapiens) (UniProt P04150); assay: qHTS assay for small molecule antagonists of glucocorticoid receptor signaling (AID 588533; active means well fitted inhibition curve with a large enough effect in the signal ratio, with a control signal flat, not every such curve was filed as active; the % refers to the signal ratio;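 further: cells stimulated with 2 nM dexamethasone as agonist; on the % scale 0 is the no-effect control and ±100 the full control effect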)
Outline: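 Antagonist-mode qHTS: compound titrations added to GRE-bla HeLa cells, then dexamethasone 2 nM final; 18 h, 37 C. CCF4 FRET fluorescence normalized to dexamethasone and DMSO; IC50 from Hill fit.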

[23] = biological target: Peroxisome proliferator-activated receptor delta (Homo sapiens) (UniProt Q03181); assay: qHTS assay for small molecule agonists of peroxisome proliferator-activated receptor delta signaling (AID 588534; calls by dose curve;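 further: 0% = DMSO basal wells and 100% = positive control agonist at 10 µM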)
Outline: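 EC50 and efficacy values derive from Hill fits of a concentration series in a beta-lactamase reporter cell assay. Exposure is 18 hrs at 37 C, with CCF4 fluorescence as the readout.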

[24] = biological target: Voltage-gated inwardly rectifying potassium channel KCNH2 (Homo sapiens) (UniProt Q12809); assay: qHTS Assay for Small Molecule Inhibitors of the Human hERG Channel Activity (AID 588834);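 further: potency means the concentration at half of the fitted maximal effect; lower thallium flux fluorescence means stronger hERG block; nearly all actives have a fitted effect of over 50% in size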
Outline: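 Step 1: BacMam hERG transduction of U2OS, 4 hrs RT. Step 2: overnight 37 °C, plate 2000 cells/well, 4 hr. Step 3: FluxOR load, compound 10 min, stimulate, read fluorescence.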

[25] = qHTS assay for small molecule agonists of the antioxidant response element (ARE) signaling pathway (AID 651741; active means well fitted activation curve with a large enough effect in the signal ratio; the % refers to the signal ratio; further: % of control where 0% means no effect)
Outline: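 HepG2 ARE-bla reporter cells, 2,000/well; 5 h settle at 37 C/5% CO2; compound pin transfer (23 nL, DMSO); 16 h at 37 C; LiveBLAzer B/G FRET substrate, 2 h RT; fluorescence intensity read.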

[26] = qHTS assay for small molecule activators of the p53 signaling pathway (AID 651743; active means well fitted activation curve with a large enough effect in the signal ratio, not every such curve was filed as active; the % refers to the signal ratio; further: series mostly up to about 92 µM; % of control where 0% means no effect); conditions: HCT-116 p53RE-bla, beta-lactamase FRET ratio, 16 h; activation: active compounds read high
Outline: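 Reporter: beta-lactamase driven by p53 response elements, stably integrated in HCT-116 cells. Cells seeded at 4,000/well, 5 h preincubation, compound (DMSO) 16 h at 37 C; B/G FRET substrate 2 h RT; fluorescence intensity read.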

[27] = qHTS assay to identify small molecules that stimulate interleukin-8 (IL-8) secretion (AID 651758; active means well fitted activation curve with a large enough effect in the signal ratio; the % refers to the signal ratio; further: potency means the concentration at half of the fitted maximal effect)
Outline: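 Compounds are added to THP-1 cells (2000 per well) and left 16 hrs at 37 C. A labeled anti-IL-8 antibody pair is then added, and IL-8 secretion is measured by time-resolved FRET after 1-3 hrs at room temperature.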

[28] = biological target: Nuclear receptor ROR-gamma (Homo sapiens) (UniProt P51449); assay: qHTS assay for small molecule antagonists of the retinoid-related orphan receptor gamma (ROR-gamma) signaling pathway (AID 651802)
Outline: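 Doxycycline-induced reporter activity in engineered CHO cells (TET-inducible ROR, RORE-LUC) was measured by luminescence after 16hr compound exposure at 37C.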

[29] = qHTS assay for small molecule antagonists of the retinoid-related orphan receptor gamma (ROR-gamma) signaling pathway - cell viability counter screen (AID 720652; active means well fitted curve in the direction sought with a large enough effect in the repeat runs; an effect the other way counts as inactive or inconclusive;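 further: potency means the concentration at half of the fitted maximal effect; compound exposure lasted 16 hr before ATP read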)
Outline: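 ATP-based viability readout in the ROR-gamma reporter CHO cells after 16 hr compound exposure under doxycycline induction.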

[30] = biological target: Bile acid receptor (Homo sapiens) (UniProt Q96RI1); assay: qHTS assay for small molecule agonists of farnesoid X receptor signaling (AID 588527; calls by dose curve;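 further: series mostly up to about 77 µM; 0% = vehicle basal and 100% = reference agonist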); conditions: HEK293T FXR-UAS-bla, beta-lactamase ratio, 16 h; activation: active compounds read high
Outline: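 Quantitative HTS used FXR-UAS-bla HEK293T cells with 16 h compound incubation at 37 C. EC50 values came from concentration-response curves normalized to chenodeoxycholic acid.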

[31] = qHTS assay for environmental chemicals that activate the Aryl hydrocarbon Receptor (AhR) signaling pathway (AID 651777); conditions: 1A2-DRE human hepatoma cells, luciferase, 24 h; activation: active compounds read high; further: potency means the concentration at half of the fitted maximal effect; nearly all actives have a fitted effect of over 15% in size
Outline: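 1A2-DRE human hepatoma reporter line; 1,200 cells/well; cmpd or DMSO 24 h, 37 C/5% CO2; One-Glo 30 min RT; luciferase lum.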

Sequence of Peroxisome proliferator-activated receptor delta (Homo sapiens) (Q03181 whole entry, looked up): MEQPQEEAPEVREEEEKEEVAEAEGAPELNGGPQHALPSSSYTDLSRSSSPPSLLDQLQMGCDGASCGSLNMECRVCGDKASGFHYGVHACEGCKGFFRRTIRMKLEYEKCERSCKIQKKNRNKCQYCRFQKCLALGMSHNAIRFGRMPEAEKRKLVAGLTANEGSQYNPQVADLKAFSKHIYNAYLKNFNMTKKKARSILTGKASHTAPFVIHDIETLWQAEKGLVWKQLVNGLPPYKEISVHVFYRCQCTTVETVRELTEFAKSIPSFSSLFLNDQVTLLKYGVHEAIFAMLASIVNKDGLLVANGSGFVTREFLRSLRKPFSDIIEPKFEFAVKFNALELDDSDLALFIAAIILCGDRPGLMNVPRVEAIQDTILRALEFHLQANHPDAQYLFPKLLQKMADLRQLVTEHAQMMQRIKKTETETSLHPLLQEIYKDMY
Sequence of Bile acid receptor (Homo sapiens) (Q96RI1 whole entry, looked up): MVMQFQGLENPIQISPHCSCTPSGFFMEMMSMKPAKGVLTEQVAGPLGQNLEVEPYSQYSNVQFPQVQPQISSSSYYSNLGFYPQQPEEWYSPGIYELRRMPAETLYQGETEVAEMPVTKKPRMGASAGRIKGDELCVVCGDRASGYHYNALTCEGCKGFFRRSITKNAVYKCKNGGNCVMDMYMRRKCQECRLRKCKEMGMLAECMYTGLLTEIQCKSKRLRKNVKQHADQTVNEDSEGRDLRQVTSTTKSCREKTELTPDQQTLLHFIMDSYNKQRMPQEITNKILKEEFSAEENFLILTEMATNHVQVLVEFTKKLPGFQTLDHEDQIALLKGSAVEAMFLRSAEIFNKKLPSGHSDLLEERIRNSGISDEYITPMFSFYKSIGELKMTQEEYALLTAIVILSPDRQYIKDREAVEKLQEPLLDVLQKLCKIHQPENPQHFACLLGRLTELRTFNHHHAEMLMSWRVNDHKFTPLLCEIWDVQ
Sequence of Voltage-gated inwardly rectifying potassium channel KCNH2 (Homo sapiens) (Q12809 whole entry, looked up): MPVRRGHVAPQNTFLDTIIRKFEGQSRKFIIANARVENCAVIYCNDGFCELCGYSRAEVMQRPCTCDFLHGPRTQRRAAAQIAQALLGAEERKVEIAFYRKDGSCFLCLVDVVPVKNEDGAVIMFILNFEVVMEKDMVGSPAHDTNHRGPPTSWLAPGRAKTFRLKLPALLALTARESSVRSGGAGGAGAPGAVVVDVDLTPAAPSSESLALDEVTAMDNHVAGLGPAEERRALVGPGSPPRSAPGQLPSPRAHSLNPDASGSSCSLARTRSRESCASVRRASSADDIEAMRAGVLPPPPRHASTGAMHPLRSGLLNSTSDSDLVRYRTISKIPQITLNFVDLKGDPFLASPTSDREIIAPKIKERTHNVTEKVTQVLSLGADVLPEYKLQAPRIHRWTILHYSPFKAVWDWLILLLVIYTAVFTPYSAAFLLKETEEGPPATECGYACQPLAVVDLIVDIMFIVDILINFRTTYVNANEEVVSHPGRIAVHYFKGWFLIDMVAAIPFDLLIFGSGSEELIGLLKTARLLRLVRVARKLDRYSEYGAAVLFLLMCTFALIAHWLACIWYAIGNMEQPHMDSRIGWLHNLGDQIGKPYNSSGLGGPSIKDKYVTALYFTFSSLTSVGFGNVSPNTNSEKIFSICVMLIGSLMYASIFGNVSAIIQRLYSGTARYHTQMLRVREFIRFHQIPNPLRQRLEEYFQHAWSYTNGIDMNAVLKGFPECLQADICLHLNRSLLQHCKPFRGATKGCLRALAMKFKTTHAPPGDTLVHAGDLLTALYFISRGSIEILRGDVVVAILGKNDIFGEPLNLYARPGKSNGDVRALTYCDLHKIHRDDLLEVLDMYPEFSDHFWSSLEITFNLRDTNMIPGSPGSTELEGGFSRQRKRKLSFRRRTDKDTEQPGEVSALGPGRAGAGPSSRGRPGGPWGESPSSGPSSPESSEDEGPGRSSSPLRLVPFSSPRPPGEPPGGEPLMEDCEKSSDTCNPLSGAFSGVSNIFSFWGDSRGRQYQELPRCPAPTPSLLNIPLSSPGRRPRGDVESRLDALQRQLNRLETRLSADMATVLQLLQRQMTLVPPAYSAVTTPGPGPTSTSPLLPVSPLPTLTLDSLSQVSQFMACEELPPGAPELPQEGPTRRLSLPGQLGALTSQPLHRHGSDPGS
Sequence of Nuclear receptor ROR-gamma (Homo sapiens) (P51449 whole entry, looked up): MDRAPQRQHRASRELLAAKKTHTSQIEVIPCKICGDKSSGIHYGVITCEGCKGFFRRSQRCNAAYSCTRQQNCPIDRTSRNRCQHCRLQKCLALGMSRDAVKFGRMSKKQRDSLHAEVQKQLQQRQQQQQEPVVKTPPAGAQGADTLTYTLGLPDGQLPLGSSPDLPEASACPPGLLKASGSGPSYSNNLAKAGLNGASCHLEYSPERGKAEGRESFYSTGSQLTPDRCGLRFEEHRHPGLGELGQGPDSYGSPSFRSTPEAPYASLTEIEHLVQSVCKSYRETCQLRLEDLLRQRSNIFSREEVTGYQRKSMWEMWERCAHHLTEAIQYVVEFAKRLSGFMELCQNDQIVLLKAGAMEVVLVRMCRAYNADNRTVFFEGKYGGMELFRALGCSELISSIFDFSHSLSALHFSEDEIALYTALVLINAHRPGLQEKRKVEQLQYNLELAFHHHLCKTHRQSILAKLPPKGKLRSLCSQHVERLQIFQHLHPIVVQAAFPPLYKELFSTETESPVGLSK
Sequence of Glucocorticoid receptor (Homo sapiens) (P04150 whole entry, looked up): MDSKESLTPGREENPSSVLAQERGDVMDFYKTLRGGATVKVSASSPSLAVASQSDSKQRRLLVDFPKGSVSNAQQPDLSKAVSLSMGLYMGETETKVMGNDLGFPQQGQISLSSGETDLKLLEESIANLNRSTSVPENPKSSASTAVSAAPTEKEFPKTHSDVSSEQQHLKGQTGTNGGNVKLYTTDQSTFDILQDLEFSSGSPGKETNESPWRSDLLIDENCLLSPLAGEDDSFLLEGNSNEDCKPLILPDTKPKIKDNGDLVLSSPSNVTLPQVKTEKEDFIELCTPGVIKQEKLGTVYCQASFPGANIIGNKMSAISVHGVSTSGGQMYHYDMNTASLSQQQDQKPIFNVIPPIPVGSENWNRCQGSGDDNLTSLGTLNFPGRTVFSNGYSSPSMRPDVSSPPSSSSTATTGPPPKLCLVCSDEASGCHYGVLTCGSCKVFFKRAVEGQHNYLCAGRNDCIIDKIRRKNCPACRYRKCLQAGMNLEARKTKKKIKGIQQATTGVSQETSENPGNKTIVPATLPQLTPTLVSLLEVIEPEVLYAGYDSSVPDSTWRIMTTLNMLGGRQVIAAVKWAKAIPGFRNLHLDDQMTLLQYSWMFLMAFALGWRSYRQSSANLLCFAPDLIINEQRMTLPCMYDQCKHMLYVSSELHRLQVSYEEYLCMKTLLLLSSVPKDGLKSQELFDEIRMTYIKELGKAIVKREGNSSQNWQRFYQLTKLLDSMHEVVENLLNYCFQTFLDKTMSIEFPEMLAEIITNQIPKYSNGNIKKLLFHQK

ClC1=C(Cl)C(Cl)(Cl)C(Cl)=C1Cl
inactive: Potency [22] | outcome [23] | Potency [25] | activation [26] 12.3%
active: Potency [1] 5.01 µM | Potency [2] 7.94 µM | Potency [3] 6.31 µM | Potency [4] 6.31 µM | Potency [5] 3.98 µM | Potency [6] 6.31 µM | Potency [7] 6.31 µM | Potency [8] 6.31 µM | Potency [9] 5.01 µM | Potency [10] 6.31 µM | Potency [11] 7.94 µM | Potency [12] 3.16 µM | Potency [13] 3.16 µM | Potency [14] 6.31 µM | Potency [15] 7.94 µM | Potency [16] 6.31 µM | Potency [17] 7.94 µM | Potency [18] 7.94 µM | Potency [19] 6.31 µM | Potency [20] 3.16 µM | Potency [21] 10 µM | Potency [24] 22.4 µM | Potency [27] 29.8 µM | Potency [28] 13.3 µM | Potency [29] 11.9 µM

Oc1ccc2ccccc2c1N=Nc1ccccc1
active: Potency [31] 14.1 µM
inactive: activation [30] 3.78%

From PubChem BioAssay (NCATS)
